Compound activity (PubChem)
PfM18AAP inh: blocks P. falciparum M18 aspartyl aminopeptidase | inhibition, % at 7.35 µM | 1.2% of 290,000 active | recombinant PfM18AAP, H-Glu-NHMec fluorogenic cleavage;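 active = inhibition above the campaign mean inhibition over all tested compounds plus 3 SD, cut at about 28% in these data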
PHOSPHO1 block: blocks human PHOSPHO1 phosphatase activity | Q8TCT1 | recombinant PHOSPHO1, absorbance phosphatase assay | inhibition, % at 13.3 µM | 1.1% of 290,000 active | AID 1565; in the data active = inhibition above about 60%
Target sequence (Q8TCT1 whole entry, looked up): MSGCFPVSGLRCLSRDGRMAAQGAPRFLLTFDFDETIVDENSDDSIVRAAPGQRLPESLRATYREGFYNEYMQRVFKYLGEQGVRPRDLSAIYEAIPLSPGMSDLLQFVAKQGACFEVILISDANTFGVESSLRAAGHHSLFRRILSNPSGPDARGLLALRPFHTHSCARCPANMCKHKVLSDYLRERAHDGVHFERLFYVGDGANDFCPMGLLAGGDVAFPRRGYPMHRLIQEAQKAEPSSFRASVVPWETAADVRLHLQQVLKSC
ALR inh: blocks human ALR sulfhydryl oxidase activity; purified ALR, DTT oxidation, H2O2 HRP-luminol luminescence; inhibition, % (test concentration not listed); 3.8% of 290,000 active; AID 485317;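 active = mean replicate inhibition above about 79%, with every replicate also reaching it, limit read from the data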
Target sequence (P55789 whole entry, looked up): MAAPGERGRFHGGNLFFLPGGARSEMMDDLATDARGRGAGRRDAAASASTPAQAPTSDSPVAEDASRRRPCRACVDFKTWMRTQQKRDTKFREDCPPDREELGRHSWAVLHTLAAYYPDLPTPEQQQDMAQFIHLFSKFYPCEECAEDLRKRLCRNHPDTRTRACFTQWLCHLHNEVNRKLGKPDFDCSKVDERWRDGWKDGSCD
Cardio protect: modulators protecting cardiomyocytes from myocardial damage. H9c2 cardiomyocytes, H2O2 injury protection, ATPLite, 2 h. protection from H2O2 cell death, % at 20 µM. 0.63% of 360,000 active;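 active = compounds giving at least 50% protection of heart cells from peroxide-induced death in the single-dose screen, raw or plate-pattern-corrected value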
PfGluPho inh: PfG6PD (Plasmodium falciparum) enzyme inhibition | PfGluPho enzyme, NADPH resazurin-diaphorase fluorescence | inhibition, % at 20 µM | 0.78% of 350,000 active;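 active = inhibition reaching at least a set limit at 20 µM in the primary screen, cut at about 59% in these data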
A number is an active result; n = inactive; x = not tested or not shown. In the library only some 5.6% were active in any assay of this set; here they are far more common.

SMILES | PfM18AAP inh | PHOSPHO1 block | ALR inh | Cardio protect | PfGluPho inh
O=C(N/N=C/c1ccccc1O)C1CC(=O)N(c2ccc(Cl)cc2)C1 (stereo unspecified) | n | n | n | 55 | n
O=S1(=O)C[C@@H](N2CCN(CC3CC3)CC2)[C@H](COCc2ccccc2)N1 | x | x | x | n | x
Fc1ccc(-c2nc3ccncc3[nH]2)cc1 | n | n | n | n | n
CNCc1nc2ccccc2[nH]1 | n | n | x | n | n
C/C(=N/NC(=O)c1ccoc1C)c1cccc(NC(=O)C2CC2)c1 | n | n | n | n | n
COC(=O)c1cccc(NC(=O)CCN2C(=O)C3CC=CCC3C2=O)c1 (stereo unspecified) | x | x | n | n | n
Cc1ccc(F)c(CNC(=O)C2CCC(=O)N(CCCN3CCCC3=O)C2)c1F (stereo unspecified) | n | n | n | n | n
O=C1NC(=S)N/C1=C/c1cccc([N+](=O)[O-])c1 | n | n | n | n | n
CCOc1ccc(CCNC(=O)c2ccc(CS(=O)Cc3ccccc3Cl)o2)cc1 (stereo unspecified) | n | n | 98 | n | n
Cc1ccc(-c2nc(Nc3cccc(C)c3)sc2CC(=O)O)cc1 | n | n | 98 | n | n
Cc1ccc(S(=O)(=O)NCCOC(=O)Nc2sc(=S)n(C)c2C)cc1 | n | n | n | n | n
CCN(CC)S(=O)(=O)c1ccc(N/N=C/c2cccnc2)nc1 | n | n | n | n | n
COc1c(C)cccc1C(=O)NC(=S)Nc1ccccc1N1CCCC1 | n | n | n | n | n
CC(C)COc1nc2ccccc2c(=O)n1OCC(=O)O | n | n | n | 57.8 | n
COCC(C)n1c(C)cc(C(=O)CSc2ncccn2)c1C (stereo unspecified) | n | n | n | n | n
O=c1[nH]nc(-c2ccc(NCCCO)c([N+](=O)[O-])c2)c2ccccc12 | n | n | n | 58 | n
CCOC(=O)C1CC(=NO)c2ccc(OC)c(OC)c2C1 (stereo unspecified) | x | x | x | n | n
Cc1[nH]c2ccccc2c1C(c1ccccn1)N1CCC(C(N)=O)CC1 (stereo unspecified) | n | n | 98 | n | n
CCn1c(NCc2ccc(N(C)C)cc2)nc2ccccc21 | n | n | n | n | n
Cc1cc(C)c2c(-n3cccc3)c(C(=O)NNS(=O)(=O)c3ccc(Br)cc3)sc2n1 | n | n | 88 | n | n
CC[n+]1c(/C=C/N(C)c2ccccc2)oc2ccc(F)cc21 | 31 | n | n | n | n
CCOCCCNC(=O)c1ccc(N2CC3CC(C2)c2cccc(=O)n2C3)c(NC(=O)Nc2cccc(OC)c2)c1 (stereo unspecified) | n | n | x | n | n
O=C(CSc1ncnc2nc[nH]c12)c1ccccc1 | n | n | n | n | n
Cc1ccc(NC2CCCN(C(=O)CCc3scnc3C)C2)cc1C (stereo unspecified) | n | n | 99.2 | n | n
COCc1cccc(C(=O)NC(c2ccccc2)c2ccccc2)c1 | n | n | n | n | n
SMILES | PfM18AAP inh | PHOSPHO1 block | ALR inh | Cardio protect | PfGluPho inh
Cc1cc(O)c(/C=N/Nc2cccc(Cl)c2)c(=O)o1 | n | 101 | x | n | n
COc1cccc(-c2nc(SC)nc3sc(C(=O)NC(C)(C)C)c(N)c23)c1 | x | x | n | n | n
Cc1nnc(SCC(=O)Nc2nc(-c3ccccc3)cs2)n1N | n | 69 | n | n | n
N#CCCn1c(SCC(=O)Nc2ccc(N3CCOCC3)cc2)nc2ccccc21 | n | n | 98.8 | n | n
CNc1ccc(Cl)nn1 | n | n | n | n | n
Cc1ccccc1-n1c(=O)/c(=C\c2ccco2)s/c1=C(/C#N)C(=O)Nc1ccccc1 | n | 83 | n | 71 | n
CCCc1cc(=O)[nH]c(SCc2cccnc2)n1 | n | n | 97 | n | n
Cc1nc(-c2ccc(S(=O)(=O)Oc3ccccc3Cl)s2)cs1 | n | n | n | n | n
COc1ccc(/C(N)=N/OC(=O)CC2CCCCC2)cc1 | n | n | n | n | n
O=C(NCC(=O)N(Cc1cccs1)C(C(=O)NC1CCCCC1)c1ccco1)c1ccco1 (stereo unspecified) | n | n | n | 77 | n
Cc1cc(C)cc(NC(=O)CSc2nc(=O)n(CCCN3CCOCC3)c3c2CCCC3)c1 | x | x | 96 | n | n
N#C/C(=C/c1ccncc1)c1nc2ccccc2c(=O)[nH]1 | n | n | n | n | n
Clc1ccc(-c2cnc3ccccc3n2)cc1 | n | n | n | n | n
CC(=O)N1CCN(CC(=O)c2ccc(Br)cc2)CC1 | n | n | x | n | n
CC(=O)c1ccc(S(=O)(=O)N2CCN(c3nc(-c4cccnc4)nc4ccccc34)CC2)cc1 | x | x | n | n | n
COCCN(CCOC)S(=O)(=O)c1ccc(C(=O)Nc2ccc(S(=O)(=O)Nc3nccc(C)n3)cc2)cc1 | n | n | 90 | n | n
COc1ccc(C2=NS(=O)(=O)N(C)C(C(=O)NCc3ccc(F)cc3)=C2)cc1OC | n | n | n | n | n
COc1ccc(C2c3ccc4ccccc4c3Oc3ncn(CCN(C)C)c(=N)c32)cc1 (stereo unspecified) | n | n | n | n | n
COC(=O)c1ccc(CSc2nc3ccccc3c(=O)n2CC(C)C)o1 | n | n | n | n | n
COc1ccc(N2CCN(C(c3cccs3)C(C)NS(C)(=O)=O)CC2)cc1 (stereo unspecified) | n | n | 98.8 | n | n
COc1ccc(Cn2ccnc2SCC(=O)Nc2cccc(NC(C)=O)c2)cc1 | n | n | 98 | n | n
Cc1ccc2c(CC(=O)Nc3sccc3C(N)=O)coc2c1 | n | n | 85 | n | n
O=C(O)c1ccccc1C(=O)Nc1ccc(Oc2ccc3ccccc3c2)cc1 | n | n | 99.0 | n | n
Cc1ccc(F)cc1NC(=O)CSc1nnc(CNC(=O)c2ccco2)n1C | x | x | n | n | n
COc1ccc(S(=O)(=O)N(C)C(C)CCc2ccco2)cc1 (stereo unspecified) | n | n | n | n | n
SMILES | PfM18AAP inh | PHOSPHO1 block | ALR inh | Cardio protect | PfGluPho inh
CC1CN(C(c2cccs2)c2sc3ncnn3c2O)CC(C)O1 (stereo unspecified) | n | n | n | n | n
CCC(C)N(C(=O)COC(=O)Cc1n[nH]c(=O)c2ccccc12)C1CCS(=O)(=O)C1 (stereo unspecified) | n | n | x | 59.5 | n
O=C(CCCO)NNc1c2ccccc2nc2ccccc12 | n | n | 99 | n | n
COc1cccc(NC(=O)CSc2ncnc3c2cnn3Cc2ccccc2)c1 | n | n | 89.9 | n | n
CN(Cc1n[nH]c(=S)n1C)S(=O)(=O)c1ccccc1 | n | n | 85 | n | n
CCN(C(=O)CN1CCN(c2ccccc2F)CC1)c1c(N)n(Cc2ccccc2)c(=O)[nH]c1=O | n | n | n | n | n
Cn1cnnc1SCc1ccc(C(=O)N/N=C(\CCC(=O)O)c2ccc(C(C)(C)C)cc2)cc1 | n | n | 98 | n | n
O=C(NCCc1ccccc1)C1Cc2c(-c3ccccc3Oc3ccccc3)ccnc2O1 (stereo unspecified) | x | x | x | n | x
Cc1cc(C)cc(-n2cccc2/C=C2/C(=N)N3C(=NC2=O)SN=C3S(C)(=O)=O)c1 | n | n | 88 | n | n
CCN(CC)c1ccc(/C=C/c2ccc3ccc(OC)cc3[n+]2CC)cc1 | n | n | 99.1 | n | n
